# Source: PubChem
# An excerpt weighted towards active compounds, which were near 2.1% of everything screened.
# MazEF act – activators of E. coli MazEF toxin-antitoxin RNase | P0AE70 | FAM/BHQ RNA-DNA oligo cleavage fluorescence, 5 h | activation, % at 20 µM | 0.32% of 350,000 active; in the data active = activation above about 50%
# Target sequence (P0AE70 whole entry, looked up): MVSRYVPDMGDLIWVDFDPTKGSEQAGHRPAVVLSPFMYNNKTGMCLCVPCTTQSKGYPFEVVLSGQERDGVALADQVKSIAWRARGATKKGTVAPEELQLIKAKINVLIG
# PrP 5UTR inh – suppresses PrP 5' UTR mRNA reporter expression; cell-based PrP 5' UTR mRNA reporter, plate reader; inhibition, % (no concentration beside the values); 0.35% of 340,000 active; in the data active = inhibition above about 52%; also: 0 = median of the neutral control wells
# BJeLR viability – BJeLR cell viability loss. BJeLR (HRASV12) viability, CellTiter-Glo ATP luminescence, 48 h. 0.17% of 300,000 active. inhibition, % (concentration not given with the values). AID 1554; in the data active = inhibition above about 50%
# DUSP3 inh – DUSP3 (human) phosphatase inhibition | recombinant VHR phosphatase, pNPP absorbance | 0.52% of 290,000 active | P51452 | inhibition, % at 13.3 µM; in the data active = inhibition above about 50%
# Target sequence (P51452 whole entry, looked up): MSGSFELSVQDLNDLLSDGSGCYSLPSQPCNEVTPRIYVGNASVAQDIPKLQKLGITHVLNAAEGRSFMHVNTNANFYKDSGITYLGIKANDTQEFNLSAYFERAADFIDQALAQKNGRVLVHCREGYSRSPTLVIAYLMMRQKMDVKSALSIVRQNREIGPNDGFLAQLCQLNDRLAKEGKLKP
# PrPC surface inh – cell surface PrPC inhibition, primary TR-FRET screen; TR-FRET read-out; P04156; 0.43% of 370,000 active; inhibition, % at 13.8 µM; AID 720596; in the data active = inhibition above about 24%; also: 0% = median of the test wells and 100% = reference compound wells
# PfHsp40 rescue – rescue of PfHsp40-mediated yeast toxicity; S. cerevisiae expressing PfHsp40, growth rescue, ATP luminescence; growth rescue, % at 12.5 µM; 0.68% of 340,000 active; in the data active = growth rescue above about 28%, passing the limit was not always enough;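 also: yeast W303a lacking pdr1 and pdr3 grown in galactose medium; growth measured after three days at 30 °C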
# PrPC TRFRET cf – confirmation of inhibitors of cell surface human prion protein | 65% of 1,500 active | AID 743200 | shares compounds with PrPC surface inh | cell surface PrPC level, TR-FRET | inhibition, % at 13.8 µM; in the data active = inhibition above about 25%
# LD9 cytotox – kills or reduces viability of LD9 cells in PrPc counter-screen; shares compounds with PrPC surface inh; LD9 cells cytotoxicity, luminescence viability; inhibition, % at 13.8 µM; 29% of 1,500 active; AID 743201; in the data active = inhibition above about 9.5%
# * hit, by the source's call; u = inconclusive; x = no result shown.
SMILES,MazEF act,PrP 5UTR inh,BJeLR viability,DUSP3 inh,PrPC surface inh,PfHsp40 rescue,PrPC TRFRET cf,LD9 cytotox
C=C1C(=O)OC2CC3(C)OC3C3OC3C3=CC(OC3=O)C12 (configuration not stated),x,x,x,x,93*,x,80*,21*
COc1cccc(C(NC(C)=O)c2ccc3cccnc3c2O)c1 (configuration not stated),1,31,22,-3,41*,u,33*,44*
Cc1ccccc1CC(=O)Nc1nnc(-c2cccnc2)s1,x,x,x,x,-5,x,x,x
COc1ccccc1-n1nnnc1SCC(=O)NCC1(N2CCCCC2)CCCCC1,4,3,x,x,-1,-1,x,x
CC1C(=O)N(Cc2cn(CC3CCCCC3)nn2)CCS(=O)(=O)N1Cc1ccc(-c2cccc(CO)c2)cc1 (configuration not stated),2,x,x,x,-2,x,x,x
Cc1ccc(CN(C)C(=O)CN2C(=O)NC(c3ccccc3)(c3ccccc3)C2=O)c(C)c1,-6,-12,x,x,4,3,x,x
Cc1ccc(C)c(S(=O)(=O)N2CCN(C(=O)[C@@H]3CCCN3C(=O)c3cccs3)CC2)c1,6,-28,x,x,-1,0,x,x
O=C1CCC[C@@H]2C[C@@]3(C[C@@H]4CCN1[C@H]24)Nc1cc(Cl)c(Cl)cc1NC3=NCc1ccccc1,2,-30,x,x,-5,1,x,x
Cc1cc(NCCCn2ccnc2)n2nc(C)c(-c3ccc(Cl)cc3)c2n1,-2,x,-4,4,44*,0,2,9.7*
COc1ccc(C(=O)C[n+]2cc(Br)cc3ccccc32)cc1[N+](=O)[O-],11,-12,-5,7,27*,0,9,-1
CSc1nc2ccc(NC(=O)c3cccs3)cc2s1,1,-55,x,x,25*,158*,25*,0
CC(NC1CCCCC1)C(O)C12CC3CC(CC(C3)C1)C2 (configuration not stated),11,-35,1,6,36*,0,28*,2
O=C1CCCN1C(=O)CSc1ccc2ccccc2n1,-2,-21,x,x,41*,0,52*,1
O=C(Nc1oc2ccccc2c(=O)c1-c1ccc(Br)cc1)c1ccco1,-8,-12,3,-4,-17,2,x,x
CCOC(=O)N1CCN(S(=O)(=O)c2ccc(C(=O)N(CCN(CC)CC)c3nc4c(C)cccc4s3)cc2)CC1,-4,-7,-3,6,-3,-1,x,x
O=C(O)c1cc(-c2cccs2)nc2ccc(Br)cc12,x,-24,12,16,40*,0,78*,-5
COCCCNC(=S)N(CCCO)Cc1cc2cc3c(cc2[nH]c1=O)OCO3,8,-4,-4,43,-1,0,x,x
NC(=O)c1nnn(Cc2cc(Cl)c(C(=O)c3ccc(Cl)cc3)c(Cl)c2)c1N,x,x,x,x,35*,x,28*,7
C=CCNC(=O)c1ccc(Cn2c(=S)[nH]c3cc4c(cc3c2=O)OCO4)cc1,2,-15,2,41,54*,0,35*,8
CCCN(CCC)CCc1cccc2c1CC(=O)N2,x,x,x,x,-3,x,x,x
Cc1cc2ccccc2n1CCNC(=O)C(C)Oc1ccccc1 (configuration not stated),-35,-1,10,-10,41*,0,30*,-4
Cc1cc2cc(CNC(=O)Nc3cccc(Cl)c3)ccc2n1C,3,-29,-4,11,35*,-1,44*,-2
COc1ccc(N(C(=O)c2ccncc2)S(=O)(=O)c2cccs2)cc1,2,-4,13,-1,-5,0,x,x
Nc1cccc(C(=O)c2ccccc2C(=O)O)c1,-8,-5,x,x,3,0,x,x
CC(=O)Nc1cccc(-c2ccnc3c2CC(C)(C(=O)NCCc2ccccc2)O3)c1 (configuration not stated),x,x,x,x,10,x,x,x
S=c1[nH]nc(-c2cccc(Br)c2)o1,1,-15,-5,2,25*,-1,36*,-3
Cc1cc(C)c(C#N)c(SCc2nnc(-c3ccccc3[N+](=O)[O-])o2)n1,0,-38,0,-8,-10,2,x,x
CCO[C@H]1OC(C(=O)Nc2ccccc2)=C[C@@H](c2ccc(C(F)(F)F)cc2)[C@@H]1CCCO,4,-18,-4,-2,31*,11,6,-3
